Assay results published in PubChem BioAssay AID1347383 (Zoeller Lab, School of Medicine, Boston University, 2020).
The source made the active and inactive calls.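 The calls were made as follows: active = cell survival after UV exposure 2 SD above solvent-only control wells at 10 µM, confirmed on one or two repeats; inactive = the rest.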

Assay: cell survival after pyrene fatty acid photosensitization – ZR-82 cells, Analyticon library, screen 2, phospholipid biosynthesis inhibitor project, primary screen (AID 1347383);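 also: survival reflects blocked phospholipid synthesis cutting uptake of the phototoxic fatty acid; compound and fatty acid exposure 3 h then viability read next day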
Settings: ZR-82 CHO cells, pyrene-fatty acid UV killing, CellTiter Blue; at 10 µM; peroxisome-deficient CHO-K1 variant; with DGAT-1, DGAT-2 and ACAT inhibitors

SMILES | outcome
C=C1C[C@H](O)C[C@]2(C)CC[C@@H](C(C)(C)O)CC12 (stereo not given in full) | inactive
CC(=O)NC(Cc1c[nH]c2ccccc12)C(=O)O (stereo not given) | inactive
CCCCc1c(CC=C(C)C)[nH]c(=O)c(C)c1O | inactive
C/C=C/C=C/[C@H]1Cc2cc(O)cc(O)c2O1 | inactive
O=C(CCCCc1ccc(O)cc1)CCc1ccc(O)cc1 | inactive
COc1cc(O)cc(O)c1C(=O)c1ccc(O)c(O)c1 | inactive
C=C1CCC2C(OC(=O)C2(O)COC(C)=O)C2C(=C)C(O)CC12 (stereo not given) | inactive
OCCc1ccc(O)cc1 | inactive
COc1cc(O)c2c(c1)C(=O)c1cc(C)cc(O)c1C2=O | inactive
COc1cc(O)cc2c1C(=O)CC(c1ccc(O)cc1)O2 (stereo not given) | inactive
COc1c(C(=O)CC(=O)c2ccccc2)ccc2occc12 | inactive
COc1c(O)cc2c3c1COc1cc(O)cc(c1-3)CC2 | inactive
CCC(C)C1NC(=O)C(Cc2ccccc2)NC(=O)C(CCCCCC(=O)C(O)CO)NC(=O)C2CCCCN2C1=O (stereo not given) | inactive
COc1cc2oc(=O)ccc2cc1[C@H]1OC(=O)[C@]2(C)OC12 (stereo not given in full) | inactive
CCC1CN2CCc3cc(OC)c(OC)cc3C2CC1CC1NCCc2cc(OC)c(OC)cc21 (stereo not given) | inactive
C=C1C(=O)OC2C1C(O)CC1(C)C(O)CCC(C=O)C21 (stereo not given) | inactive
CCC(C)C(=O)Oc1cc(C)ccc1C1(COC(=O)C(C)C)CO1 (stereo not given) | inactive
Oc1cc(O)c2c(c1)O[C@H](c1ccc(O)c(O)c1)[C@@H](O)C2 | inactive
CC(C)c1ccc2c(c1)CCC1[C@](C)(C(=O)O)CCC[C@]21C (stereo not given in full) | inactive
CCCCCCCC(O)/C=C\C(O)CCC(O)CCCC(=O)O (stereo not given) | inactive

SMILES | outcome
O=c1c(O)c(-c2c(O)cccc2O)oc2cc(O)cc(O)c12 | inactive
CNC(=O)Oc1ccc2c(c1)[C@]1(C)CCN(C)[C@@H]1N2C | inactive
CC(C)c1ccc2c(c1)C(=O)CC1C(C)(C(=O)O)CCCC21C (stereo not given) | inactive
CC(CO)C1CCC2(C)CC3C(CO)CC(O)C3C(C)(O)CC=C12 (stereo not given) | inactive
COc1c(C)c2c(c(O)c1C/C=C(\C)C(O)CC(=O)O)C(=O)OC2 (stereo not given) | inactive
C=CCc1cc(OC)c(OC(C)C(O)c2ccc(O)c(OC)c2)c(OC)c1 (stereo not given) | inactive
O=C1CC(c2ccc(O)cc2)Oc2cc(O)ccc21 (stereo not given) | inactive
CC1(O)CCC2C(C3C1CCC3(C)O)C2(C)C (stereo not given) | inactive
COc1ccc(OC2OC(COC3OCC(O)C(O)C3O)C(O)C(O)C2O)cc1OC (stereo not given) | inactive
COC1=C(C)C(=O)c2c(cc(O)c3c2OC(C)C3(C)CCC=C(C)C)C1=O (stereo not given) | inactive
C[C@H](O)c1nc2ccccc2c(=O)[nH]1 | inactive
COC(=O)/C=C(\C)CCC1(C)C(C)CCC2(C)C(C)=CC(=O)CC21 (stereo not given) | inactive
Cn1c2c(O)c(O)ccc2c(=O)c2c(O)cc3c(c21)C=CC(C)(C)O3 | inactive
CCCC/C=C\CCCCCCCc1cc(=O)c2ccccc2n1C | inactive
COc1ccc(-c2coc3cc(O)ccc3c2=O)cc1 | inactive
O=C(CCc1ccc(O)cc1)c1c(O)cc(O)cc1O | inactive
Cc1c(O)c2c(oc1=O)C(C)(O)C(C)OC2 (stereo not given) | inactive
O=C(OCc1ccccc1)c1ccccc1 | inactive
CC(C)c1ccc2c(c1)[C@H](O)CC1[C@@](C)(C(=O)O)CCC[C@]21C (stereo not given in full) | inactive
CCCCC[C@H](O)[C@H]1C(=O)OC[C@H]1CO | inactive
